# Assay results as given in article PMC11006913.
# Numbering of substitutions follows the chain as printed.
# How the values were obtained:
# Test in all cases: PBM; 200 nM protein, PBS
# Conditions in all cases: dsDNA, one strand shown
# VENTX [1] = target: T1, VENTX (Homo sapiens, UniProt O95231 78-163, R121Q)
# T1 sequence: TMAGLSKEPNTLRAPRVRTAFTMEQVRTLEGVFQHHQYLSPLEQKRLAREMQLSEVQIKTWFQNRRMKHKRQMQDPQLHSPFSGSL
# VENTX [2] = target: T2, VENTX (Homo sapiens, UniProt O95231 78-163, Y115F)
# T2 sequence: T1 sequence with Y38F, Q44R
# ALX3 [3] = target: ALX3 (Homo sapiens, UniProt O95076 139-225, N203Q)
# Chain of ALX3 (Homo sapiens, UniProt O95076 139-225, N203Q) (O95076 139-225 N203Q): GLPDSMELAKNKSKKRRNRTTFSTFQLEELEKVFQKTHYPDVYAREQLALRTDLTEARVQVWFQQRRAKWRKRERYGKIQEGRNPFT
# ALX3 [4] = target: ALX3 (Homo sapiens, UniProt O95076 139-225)
# Chain of ALX3 (Homo sapiens, UniProt O95076 139-225) (O95076 139-225): as the sequence (O95076 139-225 N203Q) above, with Q65N counted along it
# VAX1 [5] = target: VAX1 (Homo sapiens, UniProt Q5SQQ9 86-172)
# Chain of VAX1 (Homo sapiens, UniProt Q5SQQ9 86-172) (Q5SQQ9 86-172): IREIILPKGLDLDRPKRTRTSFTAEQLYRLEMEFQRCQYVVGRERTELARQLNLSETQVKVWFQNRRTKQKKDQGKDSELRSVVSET
# VAX1 [6] = target: VAX1 (Homo sapiens, UniProt Q5SQQ9 86-172, T142I)
# Chain of VAX1 (Homo sapiens, UniProt Q5SQQ9 86-172, T142I) (Q5SQQ9 86-172 T142I): as the sequence (Q5SQQ9 86-172) above, with T57I counted along it
# ALX3 [7] = target: ALX3 (Homo sapiens, UniProt O95076 139-225, N203S)
# Chain of ALX3 (Homo sapiens, UniProt O95076 139-225, N203S) (O95076 139-225 N203S): as the sequence (O95076 139-225 N203Q) above, with Q65S counted along it
# VAX1 [8] = target: VAX1 (Homo sapiens, UniProt Q5SQQ9 86-172, K157R)
# Chain of VAX1 (Homo sapiens, UniProt Q5SQQ9 86-172, K157R) (Q5SQQ9 86-172 K157R): as the sequence (Q5SQQ9 86-172) above, with K72R counted along it
# HOXB9 [9] = target: HOXB9 (Homo sapiens, UniProt P17482 171-250, T197M)
# Chain of HOXB9 (Homo sapiens, UniProt P17482 171-250, T197M) (P17482 171-250 T197M): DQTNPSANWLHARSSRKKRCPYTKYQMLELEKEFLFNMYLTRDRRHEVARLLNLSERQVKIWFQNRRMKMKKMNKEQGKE
# HOXC9 [10] = target: HOXC9 (Homo sapiens, UniProt P31274 178-260, K195R)
# Chain of HOXC9 (Homo sapiens, UniProt P31274 178-260, K195R) (P31274 178-260 K195R): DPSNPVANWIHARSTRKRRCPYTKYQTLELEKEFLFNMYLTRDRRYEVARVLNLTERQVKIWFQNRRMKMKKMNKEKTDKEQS
# HOXA7 [11] = target: HOXA7 (Homo sapiens, UniProt P31268 116-202)
# Chain of HOXA7 (Homo sapiens, UniProt P31268 116-202) (P31268 116-202): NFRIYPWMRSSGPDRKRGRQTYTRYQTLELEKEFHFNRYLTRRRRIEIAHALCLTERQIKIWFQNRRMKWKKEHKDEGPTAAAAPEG
# HOXC10 [12] = target: HOXC10 (Homo sapiens, UniProt Q9NYD6 254-340)
# Chain of HOXC10 (Homo sapiens, UniProt Q9NYD6 254-340) (Q9NYD6 254-340): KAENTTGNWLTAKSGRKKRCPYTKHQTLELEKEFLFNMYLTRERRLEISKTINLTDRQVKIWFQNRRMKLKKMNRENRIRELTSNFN
# HOXB6 [13] = target: HOXB6 (Homo sapiens, UniProt P17509 132-218, K202E)
# Chain of HOXB6 (Homo sapiens, UniProt P17509 132-218, K202E) (P17509 132-218 K202E): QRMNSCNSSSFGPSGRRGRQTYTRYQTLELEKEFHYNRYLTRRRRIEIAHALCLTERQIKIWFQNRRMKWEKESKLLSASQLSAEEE
# HOXC9 [14] = target: HOXC9 (Homo sapiens, UniProt P31274 178-260)
# Chain of HOXC9 (Homo sapiens, UniProt P31274 178-260) (P31274 178-260): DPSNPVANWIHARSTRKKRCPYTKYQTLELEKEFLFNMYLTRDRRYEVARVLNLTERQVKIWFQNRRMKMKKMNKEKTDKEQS
# HOXC9 [15] = target: HOXC9 (Homo sapiens, UniProt P31274 178-260, R193K)
# Chain of HOXC9 (Homo sapiens, UniProt P31274 178-260, R193K) (P31274 178-260 R193K): as the sequence (P31274 178-260) above, with R16K counted along it
# HOXC10 [16] = target: HOXC10 (Homo sapiens, UniProt Q9NYD6 254-340, K271E)
# Chain of HOXC10 (Homo sapiens, UniProt Q9NYD6 254-340, K271E) (Q9NYD6 254-340 K271E): as the sequence (Q9NYD6 254-340) above, with K18E counted along it
# HOXC9 [17] = target: HOXC9 (Homo sapiens, UniProt P31274 178-260, R222W)
# Chain of HOXC9 (Homo sapiens, UniProt P31274 178-260, R222W) (P31274 178-260 R222W): as the sequence (P31274 178-260) above, with R45W counted along it
# HOXA7 [18] = target: HOXA7 (Homo sapiens, UniProt P31268 116-202, W177C)
# Chain of HOXA7 (Homo sapiens, UniProt P31268 116-202, W177C) (P31268 116-202 W177C): as the sequence (P31268 116-202) above, with W62C counted along it
# HOXB6 [19] = target: HOXB6 (Homo sapiens, UniProt P17509 132-218)
# Chain of HOXB6 (Homo sapiens, UniProt P17509 132-218) (P17509 132-218): as the sequence (P17509 132-218 K202E) above, with E71K counted along it
# HOXB9 [20] = target: HOXB9 (Homo sapiens, UniProt P17482 171-250)
# Chain of HOXB9 (Homo sapiens, UniProt P17482 171-250) (P17482 171-250): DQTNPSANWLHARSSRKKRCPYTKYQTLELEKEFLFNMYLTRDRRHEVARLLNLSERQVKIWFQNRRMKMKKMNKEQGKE
# HOXB9 [21] = target: HOXB9 (Homo sapiens, UniProt P17482 171-250, R186Q)
# Chain of HOXB9 (Homo sapiens, UniProt P17482 171-250, R186Q) (P17482 171-250 R186Q): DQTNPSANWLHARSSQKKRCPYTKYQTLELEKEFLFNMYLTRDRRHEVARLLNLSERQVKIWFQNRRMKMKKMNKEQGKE
# HOXA4 [22] = target: HOXA4 (Homo sapiens, UniProt Q00056 201-287, W262R)
# Chain of HOXA4 (Homo sapiens, UniProt Q00056 201-287, W262R) (Q00056 201-287 W262R): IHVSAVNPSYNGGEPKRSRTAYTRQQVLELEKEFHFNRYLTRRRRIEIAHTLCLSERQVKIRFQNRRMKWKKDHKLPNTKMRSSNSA
# HOXA2 [23] = target: HOXA2 (Homo sapiens, UniProt O43364 129-215, R185T)
# Chain of HOXA2 (Homo sapiens, UniProt O43364 129-215, R185T) (O43364 129-215 R185T): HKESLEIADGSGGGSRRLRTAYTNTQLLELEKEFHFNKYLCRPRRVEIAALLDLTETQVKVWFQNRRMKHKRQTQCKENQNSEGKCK
# HOXA4 [24] = target: HOXA4 (Homo sapiens, UniProt Q00056 201-287, R217L)
# Chain of HOXA4 (Homo sapiens, UniProt Q00056 201-287, R217L) (Q00056 201-287 R217L): as the sequence (Q00056 201-287 W262R) above, with R17L, R62W counted along it
# PITX2 = PITX2 (Homo sapiens, UniProt Q99697 72-157)
# HOXA2 [25] = target: HOXA2 (Homo sapiens, UniProt O43364 129-215, R185K)
# Chain of HOXA2 (Homo sapiens, UniProt O43364 129-215, R185K) (O43364 129-215 R185K): as the sequence (O43364 129-215 R185T) above, with T57K counted along it
# HOXA4 [26] = target: HOXA4 (Homo sapiens, UniProt Q00056 201-287)
# Chain of HOXA4 (Homo sapiens, UniProt Q00056 201-287) (Q00056 201-287): as the sequence (Q00056 201-287 W262R) above, with R62W counted along it
# HOXA2 [27] = target: HOXA2 (Homo sapiens, UniProt O43364 129-215, Y150S)
# Chain of HOXA2 (Homo sapiens, UniProt O43364 129-215, Y150S) (O43364 129-215 Y150S): as the sequence (O43364 129-215 R185T) above, with Y22S, T57R counted along it
# HOXA4 [28] = target: HOXA4 (Homo sapiens, UniProt Q00056 201-287, W262F)
# Chain of HOXA4 (Homo sapiens, UniProt Q00056 201-287, W262F) (Q00056 201-287 W262F): as the sequence (Q00056 201-287 W262R) above, with R62F counted along it
# HOXA2 [29] = target: HOXA2 (Homo sapiens, UniProt O43364 129-215)
# Chain of HOXA2 (Homo sapiens, UniProt O43364 129-215) (O43364 129-215): as the sequence (O43364 129-215 R185T) above, with T57R counted along it
# HOXD13 [30] = target: HOXD13 (Homo sapiens, UniProt P35453 263-343, T313R)
# Chain of HOXD13 (Homo sapiens, UniProt P35453 263-343, T313R) (P35453 263-343 T313R): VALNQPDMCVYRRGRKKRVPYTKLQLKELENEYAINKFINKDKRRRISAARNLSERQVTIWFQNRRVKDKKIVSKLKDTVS
# HOXD13 [31] = target: HOXD13 (Homo sapiens, UniProt P35453 263-343)
# Chain of HOXD13 (Homo sapiens, UniProt P35453 263-343) (P35453 263-343): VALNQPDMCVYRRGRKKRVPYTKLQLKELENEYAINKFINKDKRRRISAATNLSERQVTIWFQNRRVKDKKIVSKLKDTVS
# HOXD13 [32] = target: HOXD13 (Homo sapiens, UniProt P35453 263-343, T313A)
# Chain of HOXD13 (Homo sapiens, UniProt P35453 263-343, T313A) (P35453 263-343 T313A): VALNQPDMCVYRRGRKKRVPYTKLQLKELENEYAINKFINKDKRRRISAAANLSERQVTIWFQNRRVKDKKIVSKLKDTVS
sequence,measurement,setting,value
TAATCGGA,binding signal,VENTX [1],"10.4 upbm affinity estimate (log intensity, higher = more binding, comparable within an allelic series)"
same,binding signal,VENTX [2],"10.6 upbm affinity estimate (log intensity, higher = more binding, comparable within an allelic series)"
CACATTAG,binding signal,VENTX [1],"11 upbm affinity estimate (log intensity, higher = more binding, comparable within an allelic series)"
same,binding signal,ALX3 [3],"8.26 upbm affinity estimate (log intensity, higher = more binding, comparable within an allelic series)"
same,binding signal,ALX3 [4],"10.6 upbm affinity estimate (log intensity, higher = more binding, comparable within an allelic series)"
same,binding signal,VAX1 [5],"11.3 upbm affinity estimate (log intensity, higher = more binding, comparable within an allelic series)"
same,binding signal,VAX1 [6],"10.8 upbm affinity estimate (log intensity, higher = more binding, comparable within an allelic series)"
same,binding signal,ALX3 [7],"8.21 upbm affinity estimate (log intensity, higher = more binding, comparable within an allelic series)"
same,binding signal,VAX1 [8],"11 upbm affinity estimate (log intensity, higher = more binding, comparable within an allelic series)"
ATTATTAC,binding signal,HOXB9 [9],"10 upbm affinity estimate (log intensity, higher = more binding, comparable within an allelic series)"
same,binding signal,HOXC9 [10],"12.5 upbm affinity estimate (log intensity, higher = more binding, comparable within an allelic series)"
same,binding signal,HOXA7 [11],"11.2 upbm affinity estimate (log intensity, higher = more binding, comparable within an allelic series)"
same,binding signal,HOXC10 [12],"12.1 upbm affinity estimate (log intensity, higher = more binding, comparable within an allelic series)"
same,binding signal,HOXB6 [13],"10 upbm affinity estimate (log intensity, higher = more binding, comparable within an allelic series)"
same,binding signal,HOXC9 [14],"12.6 upbm affinity estimate (log intensity, higher = more binding, comparable within an allelic series)"
same,binding signal,HOXC9 [15],"12.5 upbm affinity estimate (log intensity, higher = more binding, comparable within an allelic series)"
same,binding signal,HOXC10 [16],"11.6 upbm affinity estimate (log intensity, higher = more binding, comparable within an allelic series)"
same,binding signal,HOXC9 [17],"11 upbm affinity estimate (log intensity, higher = more binding, comparable within an allelic series)"
same,binding signal,HOXA7 [18],"8.99 upbm affinity estimate (log intensity, higher = more binding, comparable within an allelic series)"
same,binding signal,HOXB6 [19],"11.7 upbm affinity estimate (log intensity, higher = more binding, comparable within an allelic series)"
GACATTAA,binding signal,HOXB9 [9],"10 upbm affinity estimate (log intensity, higher = more binding, comparable within an allelic series)"
same,binding signal,HOXC9 [10],"12.6 upbm affinity estimate (log intensity, higher = more binding, comparable within an allelic series)"
same,binding signal,HOXA7 [11],"11.2 upbm affinity estimate (log intensity, higher = more binding, comparable within an allelic series)"
same,binding signal,HOXB6 [13],"10 upbm affinity estimate (log intensity, higher = more binding, comparable within an allelic series)"
same,binding signal,HOXB9 [20],"11.8 upbm affinity estimate (log intensity, higher = more binding, comparable within an allelic series)"
same,binding signal,HOXC9 [14],"12.6 upbm affinity estimate (log intensity, higher = more binding, comparable within an allelic series)"
same,binding signal,HOXC9 [15],"12.5 upbm affinity estimate (log intensity, higher = more binding, comparable within an allelic series)"
same,binding signal,HOXC10 [16],"11.9 upbm affinity estimate (log intensity, higher = more binding, comparable within an allelic series)"
same,binding signal,HOXB9 [21],"11.6 upbm affinity estimate (log intensity, higher = more binding, comparable within an allelic series)"
same,binding signal,HOXC9 [17],"10.9 upbm affinity estimate (log intensity, higher = more binding, comparable within an allelic series)"
same,binding signal,HOXA7 [18],"8.93 upbm affinity estimate (log intensity, higher = more binding, comparable within an allelic series)"
same,binding signal,HOXB6 [19],"11.7 upbm affinity estimate (log intensity, higher = more binding, comparable within an allelic series)"
ATTAACGA,binding signal,HOXB9 [9],"10 upbm affinity estimate (log intensity, higher = more binding, comparable within an allelic series)"
same,binding signal,HOXA4 [22],"10.6 upbm affinity estimate (log intensity, higher = more binding, comparable within an allelic series)"
same,binding signal,HOXC9 [10],"12.6 upbm affinity estimate (log intensity, higher = more binding, comparable within an allelic series)"
same,binding signal,HOXC10 [12],"12.2 upbm affinity estimate (log intensity, higher = more binding, comparable within an allelic series)"
same,binding signal,VENTX [2],"11.5 upbm affinity estimate (log intensity, higher = more binding, comparable within an allelic series)"
same,binding signal,HOXA2 [23],"12.4 upbm affinity estimate (log intensity, higher = more binding, comparable within an allelic series)"
same,binding signal,HOXA4 [24],"12 upbm affinity estimate (log intensity, higher = more binding, comparable within an allelic series)"
same,binding signal,HOXC9 [14],"12.5 upbm affinity estimate (log intensity, higher = more binding, comparable within an allelic series)"
same,binding signal,PITX2,"10.7 upbm affinity estimate (log intensity, higher = more binding, comparable within an allelic series)"
same,binding signal,HOXC9 [15],"12.5 upbm affinity estimate (log intensity, higher = more binding, comparable within an allelic series)"
same,binding signal,HOXA2 [25],"13.3 upbm affinity estimate (log intensity, higher = more binding, comparable within an allelic series)"
same,binding signal,HOXA4 [26],"13.6 upbm affinity estimate (log intensity, higher = more binding, comparable within an allelic series)"
same,binding signal,HOXC10 [16],"12.1 upbm affinity estimate (log intensity, higher = more binding, comparable within an allelic series)"
same,binding signal,HOXC9 [17],"10.9 upbm affinity estimate (log intensity, higher = more binding, comparable within an allelic series)"
same,binding signal,HOXA2 [27],"10.9 upbm affinity estimate (log intensity, higher = more binding, comparable within an allelic series)"
same,binding signal,HOXA4 [28],"11.4 upbm affinity estimate (log intensity, higher = more binding, comparable within an allelic series)"
same,binding signal,HOXA2 [29],"12 upbm affinity estimate (log intensity, higher = more binding, comparable within an allelic series)"
CCATTAAA,binding signal,HOXB9 [9],"10.1 upbm affinity estimate (log intensity, higher = more binding, comparable within an allelic series)"
same,binding signal,HOXC9 [10],"13 upbm affinity estimate (log intensity, higher = more binding, comparable within an allelic series)"
same,binding signal,HOXA7 [11],"11.5 upbm affinity estimate (log intensity, higher = more binding, comparable within an allelic series)"
same,binding signal,HOXC10 [12],"12.5 upbm affinity estimate (log intensity, higher = more binding, comparable within an allelic series)"
same,binding signal,HOXB6 [13],"9.87 upbm affinity estimate (log intensity, higher = more binding, comparable within an allelic series)"
same,binding signal,HOXB9 [20],"12.4 upbm affinity estimate (log intensity, higher = more binding, comparable within an allelic series)"
same,binding signal,HOXC9 [14],"13.1 upbm affinity estimate (log intensity, higher = more binding, comparable within an allelic series)"
same,binding signal,HOXD13 [30],"10.6 upbm affinity estimate (log intensity, higher = more binding, comparable within an allelic series)"
same,binding signal,HOXC9 [15],"13 upbm affinity estimate (log intensity, higher = more binding, comparable within an allelic series)"
same,binding signal,HOXD13 [31],"11.9 upbm affinity estimate (log intensity, higher = more binding, comparable within an allelic series)"
same,binding signal,HOXC10 [16],"12.2 upbm affinity estimate (log intensity, higher = more binding, comparable within an allelic series)"
same,binding signal,VAX1 [5],"12.2 upbm affinity estimate (log intensity, higher = more binding, comparable within an allelic series)"
same,binding signal,HOXD13 [32],"11.6 upbm affinity estimate (log intensity, higher = more binding, comparable within an allelic series)"
same,binding signal,HOXB9 [21],"12.2 upbm affinity estimate (log intensity, higher = more binding, comparable within an allelic series)"
same,binding signal,HOXC9 [17],"11.1 upbm affinity estimate (log intensity, higher = more binding, comparable within an allelic series)"
same,binding signal,VAX1 [6],"11.9 upbm affinity estimate (log intensity, higher = more binding, comparable within an allelic series)"
same,binding signal,HOXA7 [18],"8.59 upbm affinity estimate (log intensity, higher = more binding, comparable within an allelic series)"
same,binding signal,HOXA4 [28],"10.9 upbm affinity estimate (log intensity, higher = more binding, comparable within an allelic series)"
same,binding signal,VAX1 [8],"11.8 upbm affinity estimate (log intensity, higher = more binding, comparable within an allelic series)"
same,binding signal,HOXB6 [19],"12 upbm affinity estimate (log intensity, higher = more binding, comparable within an allelic series)"
